Screens (PubChem BioAssay)
Only some compounds are listed: those with a hit (about 28% of all), similar ones and a draw of the others.
CYP2C19 activ: cytochrome P450 2C19 (human) activation. recombinant CYP2C19, luciferin-H EGE luminescence; stronger effect = higher value; 0 = fully inhibited enzyme, 1 = untreated enzyme. activation factor at 5 µM. 96,000 tested, under 10 active. AID 1025. P33261;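 active means activation factor of at least 2 at 5 µM in the primary screen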;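 further: 0 = wells with 2.5 mM tranylcypromine and 1 = vehicle-only wells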
CYP2C19 inhib: inhibitors of human CYP2C19 | P33261 | CYP2C19 Supersomes, luciferin-H EGE luminescence, 30 min | inhibition, % at 5 µM | 96,000 compounds, 21% hits;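 active means CYP2C19 inhibition above a set limit at 5 µM in the primary screen, cut at about 50% in these data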;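 further: plate controls were negative control wells for no effect and 2.5 mM tranylcypromine positive control for full effect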
CYP2C9 inhib: human CYP2C9 inhibition; inhibition, % at 5 µM; CYP2C9 Supersomes, luciferin-H conversion, luminescence; 96,000 compounds, 20% hits; P11712;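 active means blocking of liver enzyme CYP2C9 beyond about 50% at 5 µM, limit read from the data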
Target sequence (P11712 whole entry, looked up): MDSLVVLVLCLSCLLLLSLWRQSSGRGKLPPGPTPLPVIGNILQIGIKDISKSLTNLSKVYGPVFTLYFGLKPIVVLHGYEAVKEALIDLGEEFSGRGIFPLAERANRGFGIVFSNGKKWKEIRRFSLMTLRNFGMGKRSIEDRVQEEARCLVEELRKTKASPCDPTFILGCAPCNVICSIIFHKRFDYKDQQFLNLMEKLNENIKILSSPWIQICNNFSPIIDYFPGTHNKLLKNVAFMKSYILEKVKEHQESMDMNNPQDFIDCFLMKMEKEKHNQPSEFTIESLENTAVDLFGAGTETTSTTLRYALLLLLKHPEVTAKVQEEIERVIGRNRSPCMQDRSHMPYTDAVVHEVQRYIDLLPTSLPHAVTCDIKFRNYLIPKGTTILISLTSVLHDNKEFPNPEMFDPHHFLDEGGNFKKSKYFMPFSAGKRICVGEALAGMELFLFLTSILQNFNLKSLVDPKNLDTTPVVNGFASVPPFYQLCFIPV
Pyk2 oligo antag: blocks oligomerization of human Pyk2 in cells; Q14289; z-score (the deposit names both 25 µM and 10 µM); AID 1347419; Q293 cells, Pyk2 FERM NanoBiT luminescence; stronger effect = lower value; 99,000 compounds, 0.83% hits;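 active means Z-score of -3 or lower, scaled per plate to the spread of control and sample wells; inactive means z-score above -3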;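 further: negative z-score means lost luminescence so less FERM oligomerization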
CYP2C9 activ: CYP2C9 (human) activation | P11712 | AID 1024 | activation factor at 5 µM | 96,000 compounds, 1.4% hits | recombinant CYP2C9, luciferin-H conversion, luminescence; stronger effect = higher value; factor 1 = untreated enzyme, 0 = blocked;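 active means activation factor of 2 or more for CYP2C9 at a 5 µM dose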;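 further: 0 = sulfaphenazole-blocked wells and 1 = vehicle-only wells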
The depositor's hits bear a star; · = no result given.

SMILES | CYP2C19 activ | CYP2C19 inhib | CYP2C9 inhib | Pyk2 oligo antag | CYP2C9 activ
Cc1cccc(NC(=O)Cn2cnc3ccccc3c2=O)c1C | 0.9 | 8 | 10 | 0.22 | 0.9
C#CCNc1cc(C)nc2ncnn12 | 1.1 | -7 | 0 | -0.1 | 1
O=C(c1ccc(Cl)cc1)N1CCN(c2ccc([N+](=O)[O-])c(NCc3cccnc3)c2)CC1 | · | · | · | -3.3* | ·
Nc1nc(CSCc2ccccc2)nc(N2CCOCC2)n1 | 0.1 | 92* | 33 | -0.73 | 0.7
Cc1ccc(NC(=O)CN2C(=O)C(C)Oc3ccccc32)nc1 (stereo not drawn) | 0.9 | 10 | -3 | -0.35 | 1
CCn1cc(C(=O)C(F)(F)F)c2ccccc21 | 0.9 | 7 | -131 | 0.31 | 2.3*
O=C(NCc1ccco1)c1ccccc1NS(=O)(=O)c1cccs1 | 0.2 | 81* | 72* | -1.9 | 0.3
O=C(COc1ccccc1Cl)Nc1ccc(Cl)cn1 | 0.9 | 10 | -3 | -0.02 | 1
Clc1ccc(OCCCCSc2ncccn2)cc1 | 0.9 | 10 | 18 | -0.94 | 0.8
CCOC(=O)c1c(-c2ccc(C)o2)csc1NC(=O)CN1CCOCC1 | 0.5 | 54* | 72* | -0.46 | 0.3
Brc1ccc(C2C3=C(Nc4ncnn42)c2ccccc2OC3c2ccncc2)cc1 (stereo not drawn) | 0.4 | 55* | 89* | -3.8* | 0.1
CCn1c(=O)cc(SCC(=O)NCc2ccccn2)c2ccccc21 | 1 | 2 | -45 | 0.6 | 1.5
CCCC(c1nnnn1Cc1ccc(OC)cc1)N1CCN(c2ccccc2)CC1 (stereo not drawn) | 0.6 | 44 | 82* | -0.4 | 0.2
CCC(C)N(C(=O)COC(=O)Cc1n[nH]c(=O)c2ccccc12)C1CCS(=O)(=O)C1 (stereo not drawn) | 1 | -3 | 7 | 0.71 | 0.9
Cc1sc2nc3c4ccccc4c(NCc4ccco4)nn3c(=O)c2c1C | 0.9 | 6 | 28 | 0.12 | 0.7
COc1ccccc1C(OC(=O)c1cccs1)C(=O)NCC1CCCO1 (stereo not drawn) | 0.6 | 42 | 20 | -0.14 | 0.8
CCOC(=O)C(CSCC(=O)c1ccc(Br)cc1)NC(=O)OC(C)(C)C (stereo not drawn) | 0.1 | 93* | 82* | · | 0.2
O=C(Nc1ccccc1)N1CCC(n2c(=O)[nH]c3ccccc32)CC1 | 0.7 | 28 | 72* | · | 0.3
Cc1nc(N2CCN(C(=O)c3ccco3)CC2)c2c3c(sc2n1)CCC3 | 0.1 | 86* | 86* | 4.3 | 0.1
Cc1cc(C)c(C)c(S(=O)(=O)N2CCN(CC(=O)NC(=O)NCc3ccccc3)CC2)c1C | 1 | -4 | -30 | -2.1 | 1.3
CC(C)(O)C#Cc1ccc(C(=O)NCc2ccccc2)s1 | · | · | · | 1.3 | ·
CC(C)NC(=O)c1ccccc1-c1nc(-c2ccccc2Cl)no1 | 0.8 | 17 | 79* | -1.5 | 0.2
COCCN(C(=O)C1CC1)c1nnc(-c2cccc(C)c2)s1 | 0.3 | 72* | 80* | -1.3 | 0.2
Cc1cccc(NC(=O)CCS(=O)(=O)c2cccc3nsnc23)c1C | 0.9 | 9 | -12 | 0.19 | 1.1
O=C(CSc1n[nH]c(-c2ccccc2)n1)NC(=O)NCc1ccco1 | 0.2 | 83* | 79* | 2 | 0.2
SMILES | CYP2C19 activ | CYP2C19 inhib | CYP2C9 inhib | Pyk2 oligo antag | CYP2C9 activ
CC(=O)Nc1ccc(C(=O)CSc2ncn(-c3ccccc3)n2)cc1 | 0.3 | 67* | 75* | 0.84 | 0.3
COc1ccccc1N1CCN(C2=NS(=O)(=O)c3ccccc32)CC1 | 1.1 | -11 | -14 | 0.71 | 1.1
Cc1ccc(NC(C(N)=O)c2c(C)[nH]c(=O)[nH]c2=O)cc1 (stereo not drawn) | 1 | -4 | 5 | 1.4 | 0.9
O=C(CN1C(=O)COc2ccccc21)N(Cc1ccccc1)Cc1ccccn1 | 0.9 | 10 | 12 | 0.09 | 0.9
c1ccc2c(c1)NC1(CCCCC1)n1c-2nc2ccccc21 | 0.8 | 20 | 36 | -0.95 | 0.6
Cc1nn(-c2ccccc2)c2sc(C(=O)N(CC(=O)NC(C)(C)C)Cc3ccco3)cc12 | 0.8 | 25 | 56* | -1.1 | 0.4
COc1cccc(Cn2c(Oc3ccccc3)nc3c2c(=O)n(C)c(=O)n3C)c1 | 0.6 | 44 | 85* | -0.01 | 0.2
COc1ccc(OC)c(NC=C2C(=O)OC3(CCCCC3)OC2=O)c1 | 0.7 | 28 | -37 | -0.8 | 1.4
CCCN(CCC)C(=O)CSc1nc2ccsc2c(=O)n1NC(=O)c1ccccc1 | 1.1 | -13 | 66* | -0.11 | 0.3
